The results in this text go back to PubChem BioAssay (Tox21).

Inconclusive results are not listed. Entries that show only a call come without a potency. Active and inactive are the calls of the source. Calls follow the shape of the dose curve; as a rule, active = well fitted cell-killing curve with a large enough effect in the repeat runs; inconclusive = weak or mixed curves; inactive = no such curve, though single readings can be large or run the other way.

The experiment can be described thus: qHTS assay to identify small molecule antagonists of the peroxisome proliferator-activated receptor delta (PPARd) signaling pathway - cell viability counter screen (AID 743213). Also: nearly all actives have a fitted effect of over 50% in size. The following applies: PPARd-bla HEK293H viability, CellTiter-Glo luminescence, 17 h; series mostly up to 62 µM. A digest of the protocol: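 CellTiter-Glo was added to PPARd-bla HEK293H wells following 17 h compound treatment in the presence of 300 nM L165041. Luminescence was recorded after 30 min at room temperature.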
A general note: qHTS replaces the single test concentration by a dilution series.
With `Cc1ncc(CSSCc2cnc(C)c(O)c2CO)c(CO)c1O`, the Potency entry is “inactive”.
Regarding `CCCCCCC(CCCCCCCCCCC(=O)OCC(COC(C)=O)OC(C)=O)OC(C)=O` (configuration not stated), the Potency result was “inactive”.
Then `NC(=O)Nc1nc2ccccc2[nH]1`, with “inactive”.
The same measure for `Cc1nc(-c2ccc(OCC(C)C)c(C#N)c2)sc1C(=O)O`: “inactive”; for `CC(C)[C@H](N)C(=O)OCCOCn1cnc2c(=O)[nH]c(N)nc21`: “inactive”; for `CC(O)CN(CCCN(C)C)CCCN(C)C` (configuration not stated): “inactive”.
With `Cc1cc(C)c(NC(=O)CN(CC(=O)O)CC(=O)O)c(C)c1Br`, the Potency result is “inactive”.
Consider `CC(C)(O)C(=O)c1ccc(OCCO)cc1`, for which the Potency result is “inactive”.
The same measure for `CC(C)(O)c1ccccc1`: “inactive”.
The same measure for `CCc1cc(S(=O)(=O)O)c2cc(C(C)C)cccc1-2`: “inactive”.
The same measure for `Cc1onc(-c2ccccc2)c1-c1ccc(S(N)(=O)=O)cc1`: “inactive”; for `N#CCc1ccccc1[N+](=O)[O-]`: “inactive”; for `O=C1C(CCS(=O)c2ccccc2)C(=O)N(c2ccccc2)N1c1ccccc1` (configuration not stated): “inactive”.
For the molecule `CCOC(=O)Cn1c(=O)sc2cccc(Cl)c21`, the Potency entry was “inactive”.
`O=C(O)c1cccc(C(=O)O)n1`: the Potency entry was “inactive”.
Then `CCCCCC[C@@H](CCC)C(=O)O`, with “inactive”; and `Cc1cc(C)cc(OCC2CNC(=O)O2)c1` (configuration not stated), with “inactive”.
Turning to `NC(=O)c1ncn([C@@H]2O[C@H](CO)[C@@H](O)[C@H]2O)c1O`, the Potency entry is “inactive”.
Then `CSc1ccc(C=O)cc1`, with “inactive”; and `CCC(C)(C)C1CCC(OC)CC1` (configuration not stated), with “inactive”; and `C[C@H]1O[C@@H](n2cc(F)c(=O)[nH]c2=O)[C@H](O)[C@@H]1O`, with “inactive”.
The same measure for `Cc1c(F)cc2c(=O)c(C(=O)O)cn3c2c1CCC3C` (configuration not stated): “inactive”.
